Laboratory results from the supplement of paper PMC7411054.

Tests used:
Settings in all cases: treatment time: 24 h
[1] = system: A549-ACTB-RAB5A; experiment: lowest phenotypically active concentration; higher = less potent
Method in brief: (§1)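 Fifteen reporter lines derived from A549, HepG2 and WPMY1 cells by gene editing, carrying BFP for segmentation plus GFP and RFP/FusionRed markers, were exposed to 0.3, 1, 3 or 9 µM for 24 h in four wells each and imaged live. Live-cell features from each well were normalised to solvent control wells. A well set counted as deviating when ≥3 of 4 wells lay beyond the 95th percentile of control Euclidean distances, and as reproducible when the median replicate Pearson correlation exceeded the 95th percentile of non-replicates. Phenotypic activity was assigned only when both criteria were met.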

[2] = system: A549-GM130-SQSTM1; experiment: as above
Method in brief: as §1

[3] = system: HepG2-ACTB-RAB5A; experiment: as above
Method in brief: as §1

[4] = system: HepG2-TP53BP1-CLTA; experiment: as above
Method in brief: as §1

[5] = system: A549-ACTB-RAB5A; experiment: phenotypically active (imaging signature differs from DMSO and reproducible) at any of 0.3-9 uM (binary (1 = active, 0 = inactive)); higher = active
Method in brief: as §1

[6] = system: A549-CANX-COX4; experiment: as above
Method in brief: as §1

[7] = system: A549-GM130-SQSTM1; experiment: as above
Method in brief: as §1

[8] = system: A549-TP53BP1-CLTA; experiment: as above
Method in brief: as §1

[9] = system: A549-TUBA1B-RELA; experiment: as above
Method in brief: as §1

[10] = system: HepG2-ACTB-RAB5A; experiment: as above
Method in brief: as §1

[11] = system: HepG2-CANX-COX4; experiment: as above
Method in brief: as §1

[12] = system: HepG2-GM130-SQSTM1; experiment: as above
Method in brief: as §1

[13] = system: HepG2-TP53BP1-CLTA; experiment: as above
Method in brief: as §1

[14] = system: HepG2-TUBA1B-RELA; experiment: as above
Method in brief: as §1

[15] = system: WPMY1-ACTB-RAB5A; experiment: as above
Method in brief: as §1

[16] = system: WPMY1-CANX-COX4; experiment: as above
Method in brief: as §1

[17] = system: WPMY1-GM130-SQSTM1; experiment: as above
Method in brief: as §1

[18] = system: WPMY1-TP53BP1-CLTA; experiment: as above
Method in brief: as §1

[19] = system: WPMY1-TUBA1B-RELA; experiment: as above
Method in brief: as §1

[20] = system: A549-TUBA1B-RELA; experiment: lowest phenotypically active concentration; higher = less potent
Method in brief: as §1

O=C(O)C[C@H](O)C[C@H](O)/C=C/c1c(C2CC2)nc2ccccc2c1-c1ccc(F)cc1 [Pitavastatin calcium]
inactive: phenotypically active [6] 0 | phenotypically active [9] 0
9 µM: lowest phenotypically active concentration [2]
1 µM: lowest phenotypically active concentration [1] | lowest phenotypically active concentration [3] | lowest phenotypically active concentration [4]
active: phenotypically active [5] 1 | phenotypically active [7] 1 | phenotypically active [8] 1 | phenotypically active [10] 1 | phenotypically active [11] 1 | phenotypically active [12] 1 | phenotypically active [13] 1 | phenotypically active [14] 1 | phenotypically active [15] 1 | phenotypically active [16] 1 | phenotypically active [17] 1 | phenotypically active [18] 1 | phenotypically active [19] 1

COc1cc2ncnc(Nc3ccc(Cl)cc3F)c2cc1OC
inactive: phenotypically active [6] 0 | phenotypically active [10] 0 | phenotypically active [11] 0 | phenotypically active [12] 0 | phenotypically active [13] 0 | phenotypically active [14] 0 | phenotypically active [15] 0 | phenotypically active [16] 0 | phenotypically active [17] 0 | phenotypically active [18] 0 | phenotypically active [19] 0
9 µM: lowest phenotypically active concentration [1]
active: phenotypically active [5] 1 | phenotypically active [7] 1 | phenotypically active [8] 1 | phenotypically active [9] 1
3 µM: lowest phenotypically active concentration [2] | lowest phenotypically active concentration [20]

NS(=O)(=O)c1nn2cc(-c3ccccc3)nc2s1
active: phenotypically active [5] 1 | phenotypically active [7] 1 | phenotypically active [8] 1 | phenotypically active [10] 1 | phenotypically active [11] 1 | phenotypically active [12] 1 | phenotypically active [14] 1 | phenotypically active [15] 1 | phenotypically active [17] 1 | phenotypically active [18] 1 | phenotypically active [19] 1
inactive: phenotypically active [6] 0 | phenotypically active [9] 0 | phenotypically active [13] 0 | phenotypically active [16] 0
9 µM: lowest phenotypically active concentration [1] | lowest phenotypically active concentration [2] | lowest phenotypically active concentration [3]

Cc1ccc(NC(=O)c2cccc(N(C)C)c2)cc1NC(=O)c1ccc(O)cc1
inactive: phenotypically active [6] 0 | phenotypically active [10] 0 | phenotypically active [11] 0 | phenotypically active [12] 0 | phenotypically active [13] 0 | phenotypically active [14] 0 | phenotypically active [16] 0 | phenotypically active [17] 0 | phenotypically active [18] 0 | phenotypically active [19] 0
active: phenotypically active [5] 1 | phenotypically active [7] 1 | phenotypically active [8] 1 | phenotypically active [9] 1 | phenotypically active [15] 1
3 µM: lowest phenotypically active concentration [1] | lowest phenotypically active concentration [2] | lowest phenotypically active concentration [20]

CC(C)COCC(CN(Cc1ccccc1)c1ccccc1)N1CCCC1 (stereo not drawn) [bepridil]
9 µM: lowest phenotypically active concentration [1] | lowest phenotypically active concentration [2] | lowest phenotypically active concentration [20] | lowest phenotypically active concentration [3] | lowest phenotypically active concentration [4]
active: phenotypically active [5] 1 | phenotypically active [7] 1 | phenotypically active [8] 1 | phenotypically active [9] 1 | phenotypically active [10] 1 | phenotypically active [11] 1 | phenotypically active [12] 1 | phenotypically active [13] 1 | phenotypically active [14] 1 | phenotypically active [16] 1 | phenotypically active [17] 1 | phenotypically active [18] 1
inactive: phenotypically active [6] 0 | phenotypically active [15] 0 | phenotypically active [19] 0
